From PubChem
Sampled rows, rich in hits. Any-hit rate of the full collection: about 5.1%.
Pol III holo inh = blocks replication by bacterial DNA polymerase III holoenzyme | 0.25% of 71,000 active | reconstituted DNA polymerase III holoenzyme replication, biochemical | Potency, µM (doses to about 57.1 µM), for inactives: at the top dose activity change, negative = inhibition; note: % is set by controls: 0 for no effect and ±100 for the full control effect
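Reconstituted *E. coli* holoenzyme (0.35 nM Pol III, 1 nM beta, 154 nM SSB, 2 nM primase) was preincubated with compound for 15 min at RT. Synthesis on 1.4 nM ssM13Gori ran 35 min, then was stopped with PicoGreen/EDTA and read as dsDNA fluorescence.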
TSHR ag = TSH receptor (human) agonism | HEK293-CNG-TSHR cells (CNG channel as cAMP sensor), membrane potential dye, cAMP | Potency, µM (series often up to 57.1 µM), without a hit: at the highest dose activation, hits mostly activators | 0.48% of 73,000 active | P16473 | AID 926; active = well fitted activation curve with a large enough effect in the main read-out, with a control signal flat, not every such curve was filed as active; inconclusive = small, poorly fitted or top-dose-only effect, or a change in a side signal; inactive = no such curve, though single readings can be large or run the other way; % of control where 0% means no effect;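 note: the control signal comes from parental cells without the receptor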
Target sequence (P16473 whole entry, looked up): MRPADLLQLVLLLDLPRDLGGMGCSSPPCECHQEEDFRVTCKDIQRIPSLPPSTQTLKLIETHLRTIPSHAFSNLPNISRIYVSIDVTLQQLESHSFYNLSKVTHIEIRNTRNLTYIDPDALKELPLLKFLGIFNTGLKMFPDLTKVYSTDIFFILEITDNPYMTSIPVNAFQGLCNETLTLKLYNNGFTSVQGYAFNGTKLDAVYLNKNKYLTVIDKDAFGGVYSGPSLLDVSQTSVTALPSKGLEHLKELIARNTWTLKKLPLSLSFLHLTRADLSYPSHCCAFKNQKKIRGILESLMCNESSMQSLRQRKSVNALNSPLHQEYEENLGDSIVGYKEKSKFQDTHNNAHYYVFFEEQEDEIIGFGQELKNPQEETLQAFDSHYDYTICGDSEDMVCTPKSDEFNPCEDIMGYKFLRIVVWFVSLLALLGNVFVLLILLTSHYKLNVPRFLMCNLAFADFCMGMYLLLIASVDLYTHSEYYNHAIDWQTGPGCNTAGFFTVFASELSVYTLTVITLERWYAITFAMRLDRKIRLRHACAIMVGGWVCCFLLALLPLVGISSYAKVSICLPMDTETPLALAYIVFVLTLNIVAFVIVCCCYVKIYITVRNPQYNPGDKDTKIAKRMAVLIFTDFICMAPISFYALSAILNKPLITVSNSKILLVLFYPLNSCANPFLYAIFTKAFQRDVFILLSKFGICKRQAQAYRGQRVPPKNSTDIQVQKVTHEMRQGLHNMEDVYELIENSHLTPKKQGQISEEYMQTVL
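HEK 293 cells stably expressing TSHR and a modified CNG channel, with CNG-only parental cells as counterscreen, were preloaded 60 min at room temperature with membrane potential dye containing 100 uM RO 20-1724. Compound exposure was 30 min, and depolarization was read as fluorescence at 590 nm.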
Tau filament bind = binds recombinant human tau filaments | P10636 | recombinant tau filaments, thioflavin S fluorescence, 15 h; filaments grown with octadecylsulfate alongside compound | Potency, µM (highest dose often 57.1 µM), inactives show top-dose activity change, negative = inhibition | 2% of 71,000 active;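 note: % is set by controls: 0 for no effect and ±100 for the full control effect; actives lower thioflavin S fluorescence by blocking filaments or displacing dye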
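His-tagged recombinant human tau (exons 2, 3 and 10 included), 1 uM, was induced to fibrillize by 30 uM sodium octadecylsulfate with compound present. After 15 h at 37 C, thioflavine S fluorescence (ex 450, em 510 nm) was read.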
Hsp90 Hop PPI = changes Hsp90-Hop TPR2A binding signal, up or down; Potency, µM (highest dose often 57 µM), for the others: top-dose activity change, negative = inhibition; AlphaScreen TPR2A-His6 binding biotin-Hsp90 C-terminal peptide; 0.44% of 71,000 active; AID 595; active = well fitted curve in either direction with a large enough effect; inconclusive = small, poorly fitted or top-dose-only effect, or another doubt; note: % is set by controls: 0 for no effect and ±100 for the full control effect
HEK293 cAMP ctrl = raises cAMP in parental HEK293 cells, TSHR agonist counter-screen. parental HEK293 CNG cAMP sensor, membrane potential fluorescence. Potency, µM (series often up to 57.1 µM), without a hit: at the top dose activation, most hits filed as activators. 2.5% of 73,000 active; note: % of control where 0% means no effect; nearly all actives have a fitted effect of over 55% in size
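Parental HEK 293 cells stably expressing a cAMP-gated CNG channel were loaded with membrane potential dye containing 100 uM RO 20-1724 for 60 min. Compound added for 30 min; depolarization read as fluorescence intensity at 590 nm.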
The depositor's hits bear a star; ? = inconclusive; nt = no result shown; [ ] = remark or other dose. Unless noted, calls come from the whole dose curve; as a rule, active = well fitted curve in the direction sought with a large enough effect; inconclusive = small, poorly fitted or top-dose-only effect, or another doubt; inactive = no such curve, though single readings can be large; an effect the other way counts as inactive or inconclusive. Potency is the fitted concentration of half-maximal effect.

SMILES | Pol III holo inh | TSHR ag | Tau filament bind | Hsp90 Hop PPI | HEK293 cAMP ctrl
COc1ccc(N2CCN(c3nc(NC(C)(C)C)nc(N4CCCCC4)n3)CC2)cc1 | -3% | -2% | 10µM* | ? | 3%
COc1ccccc1OCCCCNCCO | -1% | 4% | 13% | 0% | 14%
COc1ccc2oc(-c3ccc(O)cc3)cc(=O)c2c1 | -8% | ? | ? | -10% | ?
O=C(OCC(=O)c1ccccc1Br)c1ccccn1 | 4% | 0% | -4% | 25µM* | -7%
Oc1ccc2ccccc2c1/C=C\c1ccc2c(Br)cc(Br)c(O)c2n1 | -4%[11.4 µM] | -5%[11.4 µM] | 2.5µM* | -5%[11 µM] | 4%[11.4 µM]
Cc1ccc(O)c(C(=O)CC(=O)c2cccc(F)c2)c1 | 1%[11.4 µM] | nt | 2µM* | -26%[11 µM] | 27%[11.4 µM]
COc1ccc(OC)c(N=c2oc3c(OC)cccc3cc2C(=O)NCc2ccco2)c1 | -2% | -3% | 0.79µM* | -6% | 4%
Cc1cc(OCC(=O)Nc2ccc3c(c2)OCCO3)ccc1Cl | -2% | ? | 14% | 2% | 0.25µM*
c1ccc(Cn2nnnc2C(c2cccs2)N2CCc3ccccc3C2)cc1 (stereo not drawn) | -5% | ? | 5% | ? | 10µM*
Cc1noc(C)c1-c1ccc2ncnc(NCCN3CCOCC3)c2c1 | -5% | 7% | 6% | -5% | 24%
Clc1cccc(-c2nnc(-c3ccccc3)o2)c1 | -4% | ? | 16% | 15% | ?
Brc1ccccc1-c1nnc(COc2ncnc3c2cnn3-c2ccccc2)o1 | 1% | ? | -2% | 1% | 25µM*
CCOc1ccc(C(=O)Nc2ccc(N3CCCC3)cc2)cc1 | -8% | -16% | 10µM* | ? | -16%
CCCOC(=O)c1ccc(Oc2c(-c3ccc(O)cc3O)n[nH]c2C)cc1 | -4% | 9% | 20µM* | -9% | 6%
CC(C)C(=O)Nc1cccc(NC(=O)CCN2C(=O)c3ccccc3S2(=O)=O)c1 | -4% | 1% | 0% | -5% | 1%
COc1cccc(Cn2c(=O)c(C)nc3cnc(Nc4cccc(OC)c4)nc32)c1 | 1% | ? | 30% | -4% | ?
COc1ccc2[nH]c3c(c2c1)CN(C)CC3 | -3% | 26% | 25µM* | -28% | -10%
O=C(O)CCSCC(=O)c1ccc2c(c1)OCCO2 | -7% | 21% | -12% | -1% | 14%
CCOc1cc(CN2CCSCC2)ccc1O | -9%[11.4 µM] | ? | 7%[11.4 µM] | -5%[11 µM] | 0.032µM*
CC(=O)N(CC(O)CN(C(C)=O)c1c(I)c(C(=O)NC[C@@H](O)CO)c(I)c(C(=O)NC[C@@H](O)CO)c1I)c1c(I)c(C(=O)NC[C@@H](O)CO)c(I)c(C(=O)NC[C@@H](O)CO)c1I | -3%[25.6 µM] | -8%[25.6 µM] | 5%[25.6 µM] | -3%[26 µM] | -2%[25.6 µM]
N#Cc1nc(-c2ccco2)oc1N1CCN(C(c2ccccc2)c2ccccc2)CC1 | 0% | 4µM* | 6% | -5% | 13%
COc1ccc(-c2ccc(-c3nnc(Cc4ccc(OC)c(OC)c4)o3)cc2)cc1 | 4% | nt | -2% | 0% | 28%
COc1ccc(S(=O)(=O)N2CCCCC2)cc1C(C)C | -8% | ? | -24% | 17% | 32µM*
Cc1ccc(S(=O)(=O)NCc2cccc([N+](=O)[O-])c2)cc1 | -5%[11.4 µM] | -5%[11.4 µM] | -8%[11.4 µM] | -7%[11 µM] | 2%[11.4 µM]
O=C(SCc1cccc2ccccc12)c1ccc(Cl)cc1 | -9%[11.4 µM] | 3%[11.4 µM] | 2%[11.4 µM] | 4%[11 µM] | 7%[11.4 µM]
SMILES | Pol III holo inh | TSHR ag | Tau filament bind | Hsp90 Hop PPI | HEK293 cAMP ctrl
CCc1ccc(NC(=O)c2ccc3c(c2)C(=O)N(Cc2ccco2)C3=O)cc1 | -2% | ? | 25µM* | -4%[2.3 µM] | ?
Cc1cccc(OCC(=O)Nc2ccc(N3CCCC3)cc2)c1C | 2%[11.4 µM] | -25%[11.4 µM] | ? | ? | -25%[11.4 µM]
COCCN(CCOC)C(=O)c1cc2c(=O)n3ccccc3nc2s1 | -3% | 11% | -5% | -1% | 2%
CC(=O)[C@H](CC(C)C)NC(=O)[C@@H](CC(C)C)NC(=O)[C@H](CC(C)C)NC(=O)OCc1ccccc1 | -3% | ? | ? | 2% | 25µM*
COCc1cc(=O)n2c(-c3ccccc3OC)n[nH]c2n1 | -5% | ? | -7% | -1% | ?
CCOc1ccc(-c2nnc(NC(=O)c3ccc(OCC(C)C)c(OC)c3)o2)cc1 | -4% | ? | 12% | -2% | 25µM*
COc1ccc(NC(=O)N2CCC3(CC2)CCN(C(=O)c2ccncc2)CC3)cc1 | -4% | -1% | 5% | 0% | 8%
COc1cccc(-c2ccc3ncnc(N4CCNCC4)c3c2)c1 | 8% | 8% | 8% | -9% | 13%
CS(=O)(=O)Nc1ccc(Nc2c3ccccc3nc3ccccc23)cc1 | -8%[11.4 µM] | -7%[11.4 µM] | 1.6µM* | -3%[11 µM] | -9%[11.4 µM]
Cc1ccco1 | -4% | -2% | 10% | 1% | -7%
Nc1ccc(C(=O)c2ccc3c(c2)OCCO3)cc1N | 4% | 10% | 33% | -9% | 6%
NC(=NCc1ccc(Cl)c(Cl)c1)NC(=O)c1nc(Cl)c(N)nc1N | -11% | ? | 58% | -4% | ?
CCOc1ccc(OCC)c(NS(=O)(=O)c2cccc3nsnc23)c1 | -4% | nt | 25µM* | -12% | 15%
Cc1ccc(-c2csc(NC(=O)c3ccno3)n2)cc1 | -8% | 1% | 32µM* | -11% | -1%
CN1CCN(c2nc3c(c(=O)n(C)c(=O)n3C)n2C)CC1 | -14%[11.4 µM] | 4%[11.4 µM] | 4%[11.4 µM] | -4%[11 µM] | 1%[11.4 µM]
Nc1nc(C2CC2)c(Sc2sc(N)nc2C2CC2)s1 | 2% | -17% | -10% | -17% | -17%
CCn1c(NC(=O)c2cccs2)nc2ccccc21 | 0% | ? | 9% | -2% | 16µM*
Cn1c(=O)oc2cc(S(=O)(=O)NCCC(=O)N3CCc4ccccc43)ccc21 | -8% | -1% | 16µM* | 0% | 4%
CN1CCN(c2ccc3nc(-c4ccc5nc(-c6ccc(O)cc6)[nH]c5c4)[nH]c3c2)CC1 | 2µM* | 3%[11.4 µM] | 53%[11.4 µM] | -4%[11 µM] | 6%[11.4 µM]
COc1ccc(Oc2ncc3nc(-c4cc(F)cc(F)c4)c(=O)n(C4CC4)c3n2)cc1 | -8% | -12% | 20µM* | -3% | -11%
COc1ccc(OC)c(CCNC(=O)CS(=O)(=O)Cc2nc(-c3ccc(C)cc3)oc2C)c1 | 1% | ? | 6% | -6% | ?
Cn1c(/C(C#N)=C(\O)COc2ccc3ccccc3c2)nc2ccccc21 | -1% | ? | 3% | 0% | 16µM*
CCC(O)OC(O)CC (stereo not drawn) | -2% | ? | -2% | -2% | -7%
c1ccc(-c2nc(NCCCN3CCOCC3)c3ccccc3n2)cc1 | -8% | -36% | 5µM* | -2% | 18%
c1ccc(-c2ccc(N3CC4(CCNCC4)C3)cc2)cc1 | -1% | ? | 13µM* | ? | -38%
N#CCCn1c(=O)cnc2cnc(Nc3ccccc3)nc21 | 4% | 3% | -8% | -4% | 21%
